Experimental findings from the supplement of paper PMC8975748 are described below.

Structures are written as SMILES. Counter-ions that a name gives are not always drawn. ± gives the standard deviation of the averaged measurements.

For this assay, the system named is Saccharomyces cerevisiae BY4741 SeMeCo community. The assay can be described thus: mean cell size (pixel area) (pixels); higher = larger cells. Particulars: 10 µM; 24 h; SM minimal medium. The gist of the method:
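A four-plasmid fluorescent Saccharomyces cerevisiae BY4741 community was tested; each plasmid complements one auxotrophy and carries a fluorescent marker. An overnight preculture at OD600 = 1.0 was diluted to OD600 = 0.3, and 70 µl was added to 384-well plates acoustically predosed with drug (final 10 µM) in SM medium for 24 h. Cells were fixed with paraformaldehyde and imaged by automated confocal microscopy, with analysis in Harmony. Mean cell pixel area per well is averaged over 3 replicates. Same SeMeCo high-content imaging drug screen: Selleck FDA-approved drugs at 10 µM, 24 h in SM medium, 384-well plates, 3 replicates.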
The compound `COc1cc2c(cc1OC)C1CC(=O)C(CC(C)C)CN1CC2` (centres undefined) [Tetrabenazine (Xenazine)] showed a mean cell size of 12.62 ± 0.049. `COc1ccc2c(c1)[C@]13CCCC[C@@H]1[C@H](C2)N(C)CC3` [Dextromethorphan hydrobromide hydrate] yielded a mean cell size of 12.5 ± 0.24. In the case of `Nc1ccncc1` [4-Aminopyridine] it was 12.2 ± 0.16. Compound `CC[C@H]1[C@@H]2C[C@H]3[C@@H]4N(C)c5ccccc5[C@]45C[C@@H]([C@@H]2[C@H]5O)N3[C@@H]1O` [Ajmaline] showed a mean cell size of 12.1 ± 0.16. In the case of `CN1[C@@H]2CC[C@H]1C[C@@H](OC(=O)[C@H](CO)c1ccccc1)C2` [Hyoscyamine] it was 12.27 ± 0.064.

Take `CC(=O)O[C@H]1C[C@@H]2CC[C@@H]3[C@H](CC[C@@]4(C)[C@H]3C[C@H]([N+]3(C)CCCCC3)[C@@H]4OC(C)=O)[C@@]2(C)C[C@@H]1[N+]1(C)CCCCC1` [Pancuronium dibromide]: the mean cell size turned out to be 12.5 ± 0.19. `CC(NC(C)(C)C)C(=O)c1cccc(Cl)c1` (centres undefined) [Amfebutamone (Bupropion) HCl]: the mean cell size is 12.5 ± 0.13.

Compound `CCN(C)C(=O)Oc1cccc([C@H](C)N(C)C)c1` [Rivastigmine] returned a mean cell size of 12.7 ± 0.17. `COC(=O)C1=CCCN(C)C1` [Arecoline HBr] showed a mean cell size of 12.4 ± 0.29. To `CC(C)N(CCC(C(N)=O)(c1ccccc1)c1ccccn1)C(C)C` (centres undefined) [Disopyramide] belongs 12.27 ± 0.1. Turning to `O=C(O[C@H]1C[C@H]2CC[C@@H](C1)[N+]21CCCC1)C(O)(c1ccccc1)c1ccccc1` [Trospium chloride], the mean cell size is 12.5 ± 0.18. To `Oc1cc(Cl)ccc1Oc1ccc(Cl)cc1Cl` [Triclosan] belongs 12.5 ± 0.31. To `NC(=O)CN1CCCC1=O` [Piracetam] belongs 12.47 ± 0.028. In the case of `CCC1=C[C@H]2CN3CCc4c([nH]c5ccccc45)[C@](C(=O)OC)(C2)[C@H]13` [Catharanthine] it was 12.5 ± 0.19. `CN1[C@@H]2C[C@@H](OC(=O)[C@H](CO)c3ccccc3)C[C@H]1[C@@H]1O[C@@H]12` [Scopolamine HBr trihydrate] had a mean cell size of 12.1 ± 0.18.

`CCN1C[C@]2(OC(=O)c3ccccc3NC(C)=O)CC[C@H](OC)[C@@]34[C@@H]2C[C@@H]([C@@H]13)[C@@]1(O)C[C@H](OC)[C@H]2C[C@@H]4[C@]1(O)[C@H]2OC` [Lappaconitine] returned a mean cell size of 12.4 ± 0.3.

Turning to `CN1[C@@H]2C[C@@H](OC(=O)[C@H](CO)c3ccccc3)C[C@H]1[C@@H]1O[C@@H]12` [Scopolamine HBr], the mean cell size is 12.5 ± 0.14. To `C=C[C@H]1CN2CC[C@H]1C[C@H]2[C@H](O)c1ccnc2ccccc12` [Cinchonidine] belongs 12.47 ± 0.048; to `COc1ccc2[nH]cc(CCN)c2c1` [5-Methoxytryptamine], 12.18 ± 0.062; to `C=CN1CCCC1=O.II` [Povidone iodine], 12.5 ± 0.22.

Consider `O=C(O[C@H]1C[N+]2(CCCOc3ccccc3)CCC1CC2)C(O)(c1cccs1)c1cccs1` [Aclidinium Bromide], for which the mean cell size was determined as 12.59 ± 0.061. `O=[N+]([O-])C(Br)(CO)CO` [Bronopol]: the mean cell size is 12.2 ± 0.43. With `CN[C@@H]1[C@@H](O)[C@@H](O[C@@H]2[C@@H](O)[C@H](O[C@H]3O[C@H](CN)CC[C@H]3N)[C@@H](N)C[C@H]2N)OC[C@]1(C)O.CN[C@@H]1[C@@H](O)[C@@H](O[C@@H]2[C@@H](O)[C@H](O[C@H]3O[C@H]([C@@H](C)N)CC[C@H]3N)[C@@H](N)C[C@H]2N)OC[C@]1(C)O.CN[C@@H]1[C@@H](O)[C@@H](O[C@@H]2[C@@H](O)[C@H](O[C@H]3O[C@H]([C@@H](C)NC)CC[C@H]3N)[C@@H](N)C[C@H]2N)OC[C@]1(C)O` [Gentamicin Sulfate], the mean cell size is 12.1 ± 0.15.

Turning to `C[CH2][Hg][S]c1ccccc1C(=O)[O-].[Na+]` [Thimerosal], the mean cell size amounted to 12.3 ± 0.52. Regarding `N[C@@H]1C[C@H]1c1ccccc1` [Tranylcypromine (2-PCPA) HCl], the mean cell size came out at 12.3 ± 0.32. In the case of `NCCc1c[nH]c2ccc(O)cc12` [Serotonin HCl] it was 12.2 ± 0.41; in that of `CC[C@@H](C(N)=O)N1CCCC1=O` [Levetiracetam], 12.5 ± 0.14; in that of `COc1ccc(C(CN(C)C)C2(O)CCCCC2)cc1` (centres undefined) [Venlafaxine HCl], 12.3 ± 0.27. `[O-][n+]1ccccc1[S-].[O-][n+]1ccccc1[S-].[Zn+2]` [Zinc Pyrithione] came in with a mean cell size of 15.2 ± 0.23. Turning to `Oc1cccc2cccnc12` [8-Hydroxyquinoline], the mean cell size is 12.61 ± 0.039. To `CN[C@@H]1[C@@H](O)[C@@H](O[C@@H]2[C@@H](O)[C@H](O[C@H]3O[C@H]([C@@H](C)O)[C@@H](O)[C@H](O)[C@H]3N)[C@@H](N)C[C@H]2N)OC[C@]1(C)O` [Geneticin (G418 Sulfate)] belongs 11.99 ± 0.045; to `CC[C@@]1(O)C(=O)OCc2c1cc1n(c2=O)Cc2cc3ccccc3nc2-1` [Camptothecin], 12.3 ± 0.14; to `C[C@H]1O[C@H](O[C@H]2[C@H](O)[C@@H](O)[C@@H](O)[C@H](O)[C@@H]2O)[C@@H](N)C[C@@H]1NC(=N)C(=O)O` [Kasugamycin hydrochloride], 12.1 ± 0.21. To `C=CCN1C[C@H](C(=O)N(CCCN(C)C)C(=O)NCC)C[C@@H]2c3cccc4[nH]cc(c34)C[C@H]21` [Cabergoline] belongs 12.2 ± 0.17.
